Values joined by “and” are separate entries in the source; they are usually repeats but may differ in a detail not shown here. Equal entries are not always repeated. Among all 330,000 compounds or so, about 1,900 (0.58%) were called active. Inconclusive results (about 4%) are left out. These entries were drawn from the full list. Entries with a potency or affinity are not part of this list. A number with no mark means an inactive call. No stated cut-off is given here; in the data, inconclusive means inhibition above about 70% without an active follow-up result; inactive means below that.
Test: M. tuberculosis growth inhibition, HTS (AID 449762);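 further: bacterial growth assessed after seven days of incubation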
Conditions: M. tuberculosis H37Rv growth inhibition, 7H9 media; at 25 µM; stronger effect = higher value

Structure (SMILES)	inhibition
Cc1ccc2cccc(N)c2n1	1.54%
Cc1ccc2c(C)ccc(O)c2n1	-1.61%
COc1ccc(CC(=O)N2CCC3(CC2)NCCc2[nH]cnc23)cc1	2.98%
COc1ccccc1N1CCN(C2CCCN(C(=O)c3cccc(-c4ccco4)c3)C2)CC1 (configuration not stated)	2.87%
O=C(c1ccoc1)N1CCCC(N2CCN(c3ccc(F)cc3)CC2)C1 (configuration not stated)	-11.5%
CCOc1ccc(C2OC(=O)Cc3cc(OC)c(OC)cc32)cc1 (configuration not stated)	-2.13%
Cc1cccc(N2CCN(S(=O)(=O)c3cn(C)cn3)CC2)c1C	-3.87%
Nc1cc(Cl)ccc1Oc1ccc(Cl)cc1	4.14%
Nc1cc(Cl)ccc1Oc1ccccc1	-2.47%
O=C(CNC(=O)c1cnccn1)Nc1ccc(F)c(F)c1F	-5.9%
CN(CC(=O)Nc1ccc(F)c(F)c1F)c1ncnc2sccc12	1.29%
COCCN(C(=O)/C=C/c1ccccc1)c1c(N)n(Cc2ccccc2)c(=O)[nH]c1=O	-1.36%
O=C(O)c1ccc(N/N=C/C2=C(N3CCOCC3)C(=C\c3ccccc3)/CC2)cc1	0.66%
O=CC1=C(N2CCOCC2)/C(=C\c2ccccc2)CC1	-3.36%
O=C(NNC1CC(=O)N(c2ccc(Br)cc2)C1=O)c1cccnc1 (configuration not stated)	1.55%
O=C(Cc1ccccc1)NNC1CC(=O)N(c2ccc(Br)cc2)C1=O (configuration not stated)	0.86%
Cc1nn(C(C)C(=O)NCCCN(Cc2ccccc2)C(C)C)c(=O)c2c1sc1ccccc12 (configuration not stated)	-3.36%
C=CCC1c2cccc(C(=O)O)c2C(=O)N1c1cccc(C)c1 (configuration not stated)	0.68%
Cc1cccc(Nc2nc(-c3ccc(O)cc3O)cs2)n1	6.03%
CCOC(=O)C1CCN(c2ncnc3c2cnn3-c2ccc(Cl)cc2)CC1	5.45%
COc1ccc(-n2ncc3c(N4CCC(C(N)=O)CC4)ncnc32)cc1	2.74%
O=C(c1cnn(Cc2ccccc2)c1)N1CCN(S(=O)(=O)/C=C/c2ccccc2)CC1	6.35%
COCC(=O)Nc1sc2c(c1C(=O)OC)CCC(C)C2 (configuration not stated)	9.87%
COC(=O)c1c(NC(=O)CN2CCOCC2)sc2c1CCC(C)C2 (configuration not stated)	3.32%
COCC(=O)Nc1cccc(-c2ccc3nncn3n2)c1	0.62%

Structure (SMILES)	inhibition
CCCCCc1ccc(-c2cn(CC3CCCCC3)nn2)cc1	5.3%
CCn1cc(C(=O)NC(=S)Nc2ccccc2Br)cn1	-4.11%
CCn1c(C)c(C)c2cc(C(=O)NC3CCCCCC3)ccc21	0.46%
CCn1c(C)nc2cc(C(=O)NNC(=O)Nc3cccc(Cl)c3)ccc21	2.59%
COc1ccc(-c2cc(C(=O)N/N=C/c3cccnc3)c3ccccc3n2)cc1	-8.58%
CC(C)=CC(=O)N1CC[C@@H](N2CCN(c3ccccc3F)CC2)[C@H](O)C1	-5.32%
COc1ccc(/C=N/Nc2nc(C)cc(-c3ccccc3)n2)c(OC)c1	7.29%
COc1ccccc1/C=N/Nc1cc(C)nc2ccc(C)cc12	-11.1%
CC(C)Oc1cccc(OCCN2C(=O)c3ccccc3C2=O)c1	7.3%
NC(=S)NNC(=O)Nc1ccc(Cl)c(Cl)c1	-11.5%
NC(=S)NNc1ccnc2cc(Cl)ccc12	41.1%
CCOc1ccccc1N1CCN(CC(O)COCc2cccs2)CC1 (configuration not stated)	7%
C=CCn1c(CCCOc2ccc(Cl)cc2Cl)nnc1SCC(=O)Nc1nccs1	-6.64%
O=C(O)/C=C/C(=O)N1CCN(Cc2ccc3c(c2)OCO3)CC1	-4.14%
O=C(/C=C/c1cccs1)N1CCN(Cc2ccc3c(c2)OCO3)CC1	49.9%
C=CCn1c(SCC(=O)N(CC)CC)nc(O)cc1=O	1.96%
COc1cccc(/C=N/NC(=O)CNC(=O)/C=C\c2ccccc2)c1O	0.24%
O=C(Nc1ccccc1Cl)c1ccc(Cl)cc1Cl	64.5%
O=C(O)CN1C(=O)CSC1=S	3.79%
O=C(O)CCCCCN1C(=O)CSC1=S	-1.88%
O=C(CN1CCN(Cc2ccccc2F)C1=O)NCC1CCCO1 (configuration not stated)	1.03%
Cc1ccc(S(=O)(=O)N2CCN(C(=O)CCc3c[nH]c4ccccc34)CC2)cc1	-4.25%
O=C(CCc1c[nH]c2ccccc12)OCC(=O)N1CCN(S(=O)(=O)c2ccccc2)CC1	43.2%
COc1cc(CNC(C)c2ccccc2)c(Br)cc1OCC(N)=O (configuration not stated)	-3.38%
c1ccc(-c2cn3c(n2)SCC3)cc1	-1.11%

Structure (SMILES)	inhibition
Oc1ccc(-c2cn3c(n2)SCC3)cc1	-2.38%
COc1ccc(NC(=O)c2cc(-c3ccc(C)cc3)on2)cc1OC	-6.33%
COc1cc2c(cc1OC)C(C1C(=O)CCCC1=O)N(C(=O)CCl)CC2 (configuration not stated)	2.64%
COc1cc2c(cc1OC)C(c1cc(Br)ccc1O)N(C(C)=O)CC2 (configuration not stated)	-0.81%
Cc1ccc(S(=O)(=O)N2[C@@H](c3ccc(Br)cc3)C(C(=O)O)=CC[C@H]2c2ccc3c(c2)OCO3)cc1	3.53%
CCOC(=O)c1cnc(SC2CC(=O)N(c3ccc(C)cc3)C2=O)nc1N (configuration not stated)	-12.6%
CCOC(=O)c1cnc(SC2CC(=O)N(c3ccccc3)C2=O)nc1N (configuration not stated)	-5.11%
CC(C)(C)OC(=O)C[C@H]1C/C=C\C[C@H](CC(=O)NCCO)C(=O)N2CCC[C@@H]2COC1=O	2.79%
CSc1ccc(CN2CCC(CO)(Cc3ccc(Cl)cc3)CC2)cc1	2.5%
CNC(=O)NC(=O)COC(=O)CCc1nc(=O)c2ccccc2n1C	2.07%
Cn1nnnc1Sc1ncnc2scc(-c3ccccc3)c12	15.1%
Cn1nnnc1Sc1ncnc2scc(-c3cccc4ccccc34)c12	61.1%
COc1cc(C(=O)Nc2cccc(-n3cnnn3)c2)cc(OC)c1OC	-9.02%
Cc1ccc(-c2nn(-c3ccccc3)cc2C=C2C(=O)CC(C)(C)CC2=O)cc1	28.4%
CC1(C)CC(=O)C(=Cc2cn(-c3ccccc3)nc2-c2ccccc2)C(=O)C1	14.4%
CC1C=CCC2C(=O)N(c3cccc(C(=O)NCc4ccccc4)c3)C(=O)C12 (configuration not stated)	0.47%
COc1ccc(-c2cn3cc(Cl)ccc3n2)cc1OC	35.8%
COc1ccc(-c2cn3cc(C)ccc3n2)cc1OC	-0.94%
Cc1ccc(CN(C)C(=O)C2CCC(=O)N(C3CCCCCC3)C2)cc1 (configuration not stated)	0.77%
OCCC1CN(Cc2cccn2-c2cccnc2)CCN1C1CCCCC1 (configuration not stated)	-3.37%
CO/N=C/NC(=O)NOCc1c(Cl)cccc1Cl	-5.31%
NC(=O)NOCc1c(Cl)cccc1Cl	-2.55%
CN(C(=O)c1ccc2nc(N)sc2c1)c1ccccc1	-7.17%
COc1ccc(NC(=O)/C(=C\c2cccs2)NC(=O)c2ccco2)cc1	6.87%
CCOC(=O)N1CCN(C(=O)CCCN2C(=O)CSc3nc(C)cc(C)c32)CC1	0.43%

Structure (SMILES)	inhibition
COc1ccc(NC(=O)CCl)cn1	55.6%
COc1ccc(CS(=O)(=O)/C(Cl)=C(/Cl)C(=O)Nc2ccc(OC)nc2)cc1	35%
COc1ccc(S(=O)(=O)N2CCOCC2)cc1NC(=O)CCCOc1ccc(Cl)cc1C	-8.9%
COc1ccc(-n2c(-c3ccc(Cl)cc3)c[n+]3c2CCCCC3)cc1	-4.69%
COc1ccccc1-n1c(-c2ccccc2)c[n+]2c1CCc1ccccc1-2	10.8% and 4.8%
O=c1cccc2n1C[C@@H]1C[C@@H]2CN(CC(O)c2ccc([N+](=O)[O-])cc2)C1 (some centres not stated)	9.8%
COc1ccccc1C(=O)COC(=O)c1cc([N+](=O)[O-])ccc1N1CCOCC1	32.4%
Cc1cccn2c(Nc3ccccc3)c(-c3ccccn3)nc12	67.1%
Cc1ccccc1Nc1c(-c2ccccn2)nc2c(C)cccn12	1.32%
CCSc1nnc(-c2ccc(S(=O)(=O)NCc3cccs3)cc2)o1	-2.17%
Cc1ccc(C(=O)CSc2nnc(-c3c[nH]c4ccccc34)o2)cc1	0.92%
CSc1nnc(-c2ccc(Cl)cc2Cl)o1	26.3%
CCN(CC)C(=O)CSc1nnc(-c2c[nH]c3ccccc23)o1	1.41%
COc1ccccc1-c1nnc(SCC(=O)Nc2ccc(Cl)cc2Cl)o1	-3.38%
CCN(CC)C(=O)CSc1nnc(-c2ccc(S(=O)(=O)NCc3ccccc3Cl)cc2)o1	5.34%
C/C(=N\O)c1noc(C)c1C(=O)Nc1nccs1	-2.68%
O=S(=O)(c1cccc(-c2cn3ccccc3n2)c1)N1CCCCC1	0.63%
CCOC(=O)[C@H]1NN=C(C(=O)OC)[C@@H]1c1ccccc1	-5.97%
COCCOC(=O)N/C=C\c1nc2ccccc2c(=O)[nH]1	-1.7%
COc1ccc(C2C(C(=O)N3CCN(C)CC3)c3cc(OC)c(OC)cc3C(=O)N2C)cc1 (configuration not stated)	11%
CC(=O)c1ccc(NC(=O)C(C)O/N=C(\N)c2ccccc2)cc1 (configuration not stated)	1.95%
CCCc1ccc(-c2cc(C(=O)NC3=NCCS3)c3ccccc3n2)cc1	-0.06%
